# Screening results from PubChem BioAssay.
# An excerpt weighted towards active compounds, which were near 2.8% of everything screened.
# IP6K1 inhibitor: inhibitors of human IP6K1; Q92551; IP6K1 kinase, ADP-Glo luminescence, 2 h; hits give low values; activity change, % (series mostly up to about 58 µM); 0.81% of 140,000 active; AID 1645851; in the data active = activity change below about -25%; note: % is set by controls: 0 for no effect and ±100 for the full control effect
#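 ADP-Glo luminescence measures ADP made by human IP6K1 during a 2 h RT reaction with ATP/IP6 (mix at 1.3 mM/130 uM); top library doses 57.5 and 19.1 uM final.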
# KDM5B inhibitor: blocks human KDM5B histone demethylase activity; 2.6% of 220,000 active; Potency, µM (highest dose often 57.7 µM), hits mostly inhibitors; KDM5B demethylase, FDH-coupled NADH fluorescence (FDH is formaldehyde dehydrogenase); AID 1347165; active = well fitted inhibition curve with a large enough effect; inconclusive = small, poorly fitted or top-dose-only effect; inactive = no such curve, though single readings can be large or run the other way; note: potency is the fitted concentration of half-maximal effect; 0% is about no effect; nearly all actives have a fitted effect of over 70% in size
#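 Inhibition is measured as reduced NADH fluorescence generation from FDH coupling to formaldehyde release. Truncated KDM5BΔAP at 200 nM final acts on H3K4me3 peptide (12.5 µM in substrate mix) in pH 7.5 HEPES buffer with Tween-20, 30 min, room temperature.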
# Starred values were filed as active, the others as inactive; i = inactive; u = inconclusive; x = no result given; ! = repeats disagree.
SMILES,IP6K1 inhibitor,KDM5B inhibitor
Cc1nccn1CCN(C)c1ccc(-c2nc(COc3ccccc3)no2)cn1,3,22µM*
Cc1ccccc1NC(=O)CCNc1c(-c2ccc(F)cc2)nc2cnccn12,-1,25µM*
COc1ccc(CC2CCN(C(=O)c3c(C)noc3-c3ccc4c(c3)OCO4)CC2)cc1,-12,20µM*
Cc1ccccc1-c1ccc2c(n1)CN(Cc1ccccc1)C(=O)CO2,-10,i
Cn1ncc2c(C(=O)NCc3cccnc3)cc(-c3ccc(Cl)nc3)nc21,-5,45µM*
CCN(CC)c1ccc(NC(=O)CCc2c[nH]c3ccccc23)cc1,x,i
COc1ccc(-c2ccnc3nc(C4CC4)nn23)cc1,-4,16µM*
O=C(CCC1CCCC1)N1CCN(C(=O)c2cc(=O)[nH]c3ccccc23)CC1,x,i
Cc1cc(N2CCC3(CCCN(CC4CCC4)C3=O)C2)nc2ccccc12 (centres undefined),4,28µM*
Cc1ccc(NC(=O)c2ccc3ccccc3n2)c(C)c1,x,i
Cc1oc(-c2ccccc2)nc1C(=O)OCC(=O)NC1(C#N)CCCCC1,x,i
Cc1cc(C)cc(-c2ccc(CN3CCCC3C(=O)NCc3ccc4c(c3)OCO4)cc2)c1 (centres undefined),-8,x
N#Cc1ccccc1CN1CCc2cc(S(=O)(=O)N3CCOCC3)ccc21,x,i
COC(=O)[C@@H]1Cc2c([nH]c3ccccc23)[C@H]2C[C@@H](NCCCn3ccnc3)C[C@@H](c3ccc(Cl)c(F)c3)N21,-11,i
COc1ccccc1Cn1c(=O)c(C(=O)NCc2ccc3c(c2)OCO3)nc2cccnc21,17,x
Cc1cnc(-c2ccccc2)n1C1CCN(C(=O)Cc2cccc(F)c2)CC1,9,x
COc1ccccc1-c1ccc(CN2CCCCC2C(=O)NCc2cccc(C(F)(F)F)c2)cc1 (centres undefined),18,x
COCCNC(=O)c1ccc2c(c1)N(C)C(CC(=O)Nc1cccnc1)CO2 (centres undefined),-4,u
COCCN1CCCCCC(O)c2cc(C(=O)NC3CCC3)ccc21 (centres undefined),0,32µM*
COc1ccccc1-c1noc(-c2nnn3c2COC(c2ccc(Cl)cc2)C3)n1 (centres undefined),-1,u
Cc1ccc(Cn2c(-c3cccc(Cl)c3)nc(C)c(CCO)c2=O)cc1,0,u
COc1ccccc1CNC(=O)C1(CCO)CCN(c2ncccn2)C1 (centres undefined),4,20µM*
O=C(C[C@@H]1CCNC[C@@H]1Cc1cc(-c2ccc(F)cc2)on1)Nc1nccs1,-2,i
COc1ccc(OC2CCN(C(C)=O)CC2)c(C(=O)N(C)CC2CCCCO2)c1 (centres undefined),0,i
COc1cc2c(cc1OC)C(C[C@H]1CN(S(=O)(=O)c3ccc(Cl)cc3)CC[C@H]1CC(=O)O)=NCC2,13,28µM*
SMILES,IP6K1 inhibitor,KDM5B inhibitor
CNC(=O)c1cc(C)nc2onc(C3CCCN(C(=O)c4ccccc4)C3)c12 (centres undefined),-2,x
COc1cccc(-c2cc(C(=O)NCc3ccc(F)cc3)c3cnn(C)c3n2)c1,-7,x
O=C(c1nccs1)c1cccnc1N1CCNCC(O)C1 (centres undefined),7,10µM*
Cc1ccccc1-c1[nH]nc2ncc(-c3cccc(O)c3)nc12,4,u
CCCCNc1nc(-c2ccc(Cl)cc2Cl)cs1,x,i
O=c1c2nc(-c3ccsc3)ccc2ncn1-c1ccc(F)cc1F,-4,35µM*
Cn1ccc(C(=O)N[C@@H]2CN(c3ncccn3)C[C@H]2CO)n1,7,u
O=C(CC1CCCCC1)Nc1nc(-c2c[nH]c3ccccc23)cs1,x,i
C[C@@H]1C[C@H]2O[C@@H]2/C=C\C=C\C(=O)Cc2c(Cl)c(O)cc(O)c2C(=O)O1,-27*,x
O=C(Nc1ccccc1)N1CCCC(C(=O)N2CCC(c3ccccc3)CC2)C1 (centres undefined),-7,x
COCCCNC(=O)c1nc2sccn2c1-c1ccccc1,0,x
CN(Cc1ccccc1)C(=O)c1cc(-c2ccccc2C(F)(F)F)nc2c1cnn2C,-1,x
COc1ccccc1Nc1ccnc(N2CCCC(C(=O)NCc3ccc(F)c(F)c3)C2)n1 (centres undefined),11,x
COc1ccc(C)cc1S(=O)(=O)Nc1ccc(Nc2nc(C)cc(N3CCCC3)n2)cc1,x,i
Cc1cnn(Cc2cc(C(=O)N3CC[C@@H](n4c(=O)n(C)c5cccnc54)C3)no2)c1,-12,x
COCCNc1ncc(-c2ccc(O)cc2)c2c1OCC2,-16,32µM*
Cc1ccc(-c2n[nH]c(=O)c3ccccc23)cc1S(=O)(=O)N1CCCC1,x,i
Cc1cnc(-c2ccccc2)n1CC1CCN(C(=O)c2ccsc2)C1 (centres undefined),13,x
COCCN1Cc2ccc(Nc3ccc(OC)cc3)nc2C(C)(C(=O)NC2CCC2)C1 (centres undefined),18,u
CCCCn1c(=O)c(C(=O)N2CCC(C#N)CC2)nc2cccnc21,10,x
CC1=C[C@@H](CC#N)[C@H](C(C)C)C[C@H]1CC(=O)N1CCN(c2cnccn2)CC1,-6,35µM*
c1cc(N2CCOCC2)ncc1-c1noc([C@@H]2CCCN2C2CCOCC2)n1,27,u
Cc1noc2c(-c3cccnc3NC(C)C)cc(-c3ccccc3)nc12,-10,32µM*
COc1ccc2[nH]c3c(c2c1)CCN(C)C31CCN(C(=O)c2cc(C)[nH]n2)CC1,-4,u
CN1CC(=O)N(c2ccccc2F)Cc2c(NCCc3ccc(Cl)cc3)ncnc21,-4,25µM*
SMILES,IP6K1 inhibitor,KDM5B inhibitor
COc1ccc(Nc2ccnc(N3CCN(C(=O)c4cccc(OC)c4)CC3)n2)cc1,-7,x
CCOC(=O)C1CCCN(C(=O)c2cn3cc(-c4ccc(OC)cc4)sc3n2)C1 (centres undefined),8,x
COC(=O)c1ccc(COC(=O)CC23CC4CC(CC(Br)(C4)C2)C3)o1,x,i
CC(Oc1ccccc1)C(=O)N1CC(Oc2cccc(-c3nc(-c4ccccc4)no3)c2)C1 (centres undefined),-1,22µM*
CCCc1ccc2oc(C(=O)NCCc3nncn3CC)c(C)c2c1,-10,u
CC(=O)Nc1cccc(-c2cc3c(cn2)CN(Cc2ccccc2)CCN3)c1,-9,i
COCCNC(=O)c1cn2cc(-c3ccc(C)cc3)sc2n1,8,x
COc1ccc(-c2ccnc(N[C@H]3CO[C@H]4[C@@H]3OC[C@H]4OC(=O)Nc3cccc(OC)c3)n2)cc1,-5,u
Fc1ccccc1CN1CCCC2(CCN(c3cnccn3)C2)C1 (centres undefined),1,32µM*
CC(=O)N1CCCC2(C1)CN(C)c1ccc(C(=O)NC(C)C)cc12 (centres undefined),-3,35µM*
O=C(C1CN(C2CCCCC2)C(=O)N1)N1CCC(Cc2ccccc2)CC1 (centres undefined),30,x
CC(=O)Nc1cccc(-c2nc(N3CCOCC3)cc3c2CN(Cc2cnn(C)c2)C3=O)c1,18,28µM*
CCCOc1ccc(C(=O)N(Cc2ccc(N(C)C)cc2)CC2CCCO2)cc1 (centres undefined),-10,i
O=C(c1ccccc1Cl)N1CCCC2(C1)Nc1cccnc1NC2=NC1CCCC1 (centres undefined),3,u
COCCNc1cc(-c2noc([C@@H]3CCCN3CC(C)C)n2)ccn1,8,32µM*
Cc1noc(C)c1-c1cnc(Nc2cccc(C(F)(F)F)c2)c2c1CCO2,-14,35µM*
COc1ccc(F)cc1-c1cccc(C(=O)NCCNC(=O)c2ccccc2F)c1,6,x
OCCNc1nc(Nc2cccc(Cl)c2)nc2nccnc12,x,i
CNC(=O)c1cc(C2CC2)nc2c1c(C1CCN([S+](=O)([O-])c3cccc(C(F)(F)F)c3)CC1)nn2C,-14,x
